From PubChem BioAssay (NCI)
This is part of a sample that, as a whole, favours compounds with a hit. Of some 83,000 tested, about 20% had one in any assay.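 How to read the values: 0–100, growth inhibition (40 = 60% inhibited); 0, no net growth; -100 to 0, cell death (-40 = 40% of starting cells died; -100 = all dead).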 Calls of active or inactive are those of the source.

These molecules were tested on SK-MEL-5 melanoma (assay: NCI-60 one-dose screen, 48 h (100 = growth as untreated, 0 = no growth, -100 = all killed)). Settings: 10 µM unless noted.
Protocol: Growth inhibition of the SK-MEL-5 human tumor cell line is measured as a screen for anti-cancer activity. Cells are grown in 96 well plates and exposed to the test compound for 48 hours. Compounds are tested at a single concentration, which is 10^-5 M for most compounds. The reported endpoint is percent growth (GI% or GIPRCNT), where numbers from 0 - 100% represent growth inhibition, and numbers from -100% - 0 represent cell death. For example, a value of 40 represents 60% growth inhibition. A value of 0 means no net growth occurred over the course of the experiment. A value of -40 indicates 40% of cells at the beginning of the experiment died by the end of the experiment. A value of -100 means all cells are dead at the end of the experiment.
NCI-60 Human Tumor Cell Lines Screen was performed using the standard one-dose NCI protocol, which is described in more detail at https://dtp.cancer.gov/discovery_development/nci-60/default.htm.
Compounds with GIPRCNT values below 10 were considered active. Activity score was based on GIPRCNT using the following formula: […]
Score is 0 for GIPRCNT values of 100 or above, 50 for GIPRCNT values of 0, and 100 for GIPRCNT values of -100.

Structure (SMILES) | growth
COc1cnc2c(c1)C(=O)c1c-2n(CCCN2CCCC2)c(=O)c2cc(F)ccc12 | -95.9% (active)
Nc1ccccc1C#Cc1ccccc1C#Cc1ccc(OCCCCCCOc2ccc(C#Cc3ccccc3C#Cc3ccccc3N)cc2)cc1 | 82.4% (inactive)
CSc1nc2nc3c(c(-c4ccc(C)cc4)c2c(=O)[nH]1)CN(C)C/C3=C\c1ccc(C)cc1 | 77.1% (inactive)
N#CC1c2ccccc2C=CN1C(=O)N(c1ccccc1)c1ccccc1 (stereo not given) | 65.4% (inactive)
NS(=O)(=O)c1ccc(-n2ncc3c(NC4CCCCC4)ncnc32)cc1 | 88.1% (inactive)
Cc1cnc2nc(-c3ccc(N(C)C)cc3)cn2c1 | 99.4% (inactive)
COc1ccc2c(c1)C(=Nc1cc(OC)c(OC)c(OC)c1)C(=O)N2 | 114% (inactive)
O=C1Nc2ccc(C(=O)O)c(O)c2C1=O | 104% (inactive)
Cc1ccc(-c2cc(-c3ccccc3)n(-c3ccccc3)n2)cc1 | 106% (inactive)
Cc1cc(C)c2c(N)c3cccc(C)c3nc2n1 | -38.7% (active)
Cc1ccc(-c2csc(N)n2)cc1 | 97.1% (inactive)
O=C(COc1ccc(/C=C2\Oc3ccc4ccccc4c3C2=O)cc1)c1ccc([N+](=O)[O-])cc1 | 92.3% (inactive)
COc1ccc2nc(N/N=C(\C)c3ccccn3)cc(C)c2c1 | -86.2% (active)
O=C(O)C1CCN(S(=O)(=O)c2ccc(-c3ccccc3)cc2)CC1 | 108% (inactive)
CC1=C([Se]CC(OC(=O)[C@@H](CSSC(C)(C)C)NC(=O)C(C)(C)C)C(=O)NCCCCCC(=O)OCc2ccccc2)C(=O)c2ccccc2C1=O (stereo not given in full) | -48.8% (active)
CCCCCN1C(=O)CCC1=O | 102% (inactive)
CC[C@@H](c1ccc(O)c(O)c1)[C@@H](CC)c1ccc(O)c(O)c1 | 91.4% (inactive)
COc1ccc(N2CCN(CC(=O)N3CCN(c4nnc(-c5ccccc5)c(-c5ccccc5)n4)CC3)CC2)cc1 | 13.9% (inactive)
Cc1c2oc3c(C)ccc(C(=O)OC(C)C4NC(=O)C(C(C)C)N(C)C(=O)CN(C)C(=O)C5CCCN5C(=O)C(C(C)C)NC4=O)c3nc-2c(C(=O)OC(C)C2NC(=O)C(C(C)C)N(C)C(=O)CN(C)C(=O)C3CCCN3C(=O)C(C(C)C)NC2=O)c(N)c1=O (stereo not given) | -92% (active)
CC(=O)N1N=C(c2ccc(Nc3ccnc4cc(Cl)ccc34)cc2)CC1c1ccc(Cl)cc1 (stereo not given) | -50.1% (active)

Structure (SMILES) | growth
CC[n+]1c(/C=C/c2ccc(N3CCCC3)cc2)cccc1/C=C/c1ccc(N2CCCC2)cc1 | -87.6% (active)
O=C1CSC(c2ccccc2Cl)N1c1nnc(Cn2nnc3ccccc32)o1 (stereo not given) | 79.3% (inactive)
CCOc1cc(/C=C/C(=O)CC(=O)/C=C/c2ccc(OC(=O)CNCCN(CC)CC)c(OCC)c2)ccc1OC(=O)CNCCN(CC)CC | -90.1% (active)
CCCCCc1c(C)[nH]c(/C=C2\N=C(c3ccc[nH]3)C=C2Oc2ccc(Cl)cc2)c1C | -90% [100 µM] (active)
FCc1ncc(-c2ccc(C(F)(F)F)cc2)c(NC2CCCCCC2)n1 | -3.43% [100 µM] (active)
O=C(COc1ccc(/C=C2\Cc3ccccc3C2=O)cc1)c1ccc(Cl)cc1 | 98.4% (inactive)
Nc1nc(Nc2ccccc2SSc2ccccc2Nc2nc(N)nc(-c3ccc(I)cc3)n2)nc(-c2ccc(I)cc2)n1 | 81.4% (inactive)
C[N+]1(C)C2CC[C@@H]1CC(OC(=O)C(O)c1ccccc1)C2 (stereo not given in full) | 102% (inactive)
Cc1cc(C)c(C(=O)c2cccs2)c(C)c1 | 109% (inactive)
COC(=O)C1(NC(=O)CNC(=O)OCc2ccccc2)CCCC1 | 100% (inactive)
O=C(O)CNC(=O)C1(N2C(=O)c3ccccc3C2=O)CCCC1 | 100% (inactive)
COC(=O)Nc1ccc2ccc3c(NC(=O)OC)ccc4ccc1c2c43 (tested in a mixture with another compound) | 37.3% (inactive)
CN1CCN(c2nc3scc(-c4ccccc4)c3c(=O)[nH]2)CC1 | 96.7% (inactive)
Oc1c(N=Nc2nn[nH]n2)ccc2ccccc12 | 38.4% (inactive)
CC(C)=CCCC(C)c1ccc(C)c2c1OCN(CC1CCNCC1)C2 (stereo not given) | 42.2% (inactive)
O=C(CNC(=O)c1cccc2ccccc12)Nc1ccccc1Cc1ccccc1 | 34.4% [5 µM] (inactive)
Cc1sc2nc(NCc3ccccc3)[nH]c(=O)c2c1C | 45.5% (inactive)
Nc1ccccc1-c1ccn[nH]1 | 96.6% (inactive)
CCOC(=O)c1sc(NC(=O)COc2ccc(/C=C3\CCc4cc(OC)ccc4C3=O)cc2)nc1C | 96.6% (inactive)
CCOC(=O)c1sc(NC(=O)COc2cccc(/C=C3\Cc4ccc(Cl)cc4C3=O)c2)nc1C | 97.4% (inactive)
